In PubChem BioAssay AID2806 (Sanford-Burnham Center for Chemical Genomics, 2010):
Out of some 330,000 compounds screened, about 660 (0.2%) were called active.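 Rule for the calls: active = inhibition of at least 40% at 10 µM in the primary screen; inactive = the rest.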 The entries come from a sample that favours actives as a whole.

test system: intestinal alkaline phosphatase [Mus musculus]; assay: inhibitors of mouse IAP, primary screen, biochemical, luminescence, uHTS (AID 2806); conditions: purified mouse IAP, CDP-Star luminescence, 30 min; at 10 µM; hits give high values;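 note: plate controls were DMSO with enzyme for no effect and no enzyme wells for full effect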

Compound	inhibition
Clc1ccccc1CSc1nnc(-c2ccco2)c(-c2ccco2)n1	60.4% (active)
Cc1nc2sccn2c(=O)c1S(=O)(=O)NCCc1ccccc1	-1.1% (inactive)
O=C(O)c1ccccc1OCc1ccccc1Cl	6.6% (inactive)
Cc1[nH]c2ccccc2c1-c1ccc(Cl)nn1	4.1% (inactive)
COc1ccccc1-n1c(-c2cc(-c3ccco3)[nH]n2)n[nH]c1=S	57.8% (active)
Cc1ccc(C(=O)N/N=C/c2sc(=O)n(Cc3cccc(C(=O)O)c3)c2Cl)cc1	11.7% (inactive)
COc1cccc(CCNC(=O)c2cccc(NC(=O)C3=C(C)OCCS3)c2)c1	-9.8% (inactive)
Cc1c(NC(=O)C(=O)N/N=C/c2cccs2)c(=O)n(-c2ccccc2)n1C	5.7% (inactive)
O=C(Nc1nnc(SCc2ccccc2Cl)s1)c1cccc([N+](=O)[O-])c1	22.8% (inactive)
CCNC(=O)N1CCN(S(=O)(=O)c2ccc3c(c2)OCCCO3)CC1	-17.6% (inactive)
CCOc1ccc2[nH]c(C(=O)N/N=C/c3cccc(OC)c3OC)cc2c1	10.1% (inactive)
O=C(NCCOc1cccnc1)c1ccc(OC2CCN(Cc3ccccn3)CC2)cc1	4.2% (inactive)
CNC(=O)NCCN1CCCC1=O	-13.9% (inactive)
COc1cccc(/C=N\NC(=O)C2=NNC(=O)C2C)c1O (centres undefined)	61.4% (active)
CCN(C[C@H]1N[C@@](CC)(C(=O)OC)[C@H]2C(=O)N(C)C(=O)[C@@H]12)C(=O)Nc1ccc(F)cc1	2.6% (inactive)
C=CCNC(=S)NNC(=O)COc1c(Cl)cc(Cl)cc1Cl	2.2% (inactive)
O=C(Nc1nc(-c2ccco2)c(-c2ccco2)s1)c1ccco1	64.2% (active)
CCn1c(CSc2nncn2-c2ccc(OC)cc2)nc2cc(S(=O)(=O)N(C)C)ccc21	6.6% (inactive)
COc1ccc(OCCCC(=O)OC(C)C(=O)Nc2ccccc2[N+](=O)[O-])cc1 (centres undefined)	1.5% (inactive)
COc1cc(/C=N\NC(=O)C2C(=O)NCC2c2ccccc2)cc(OC)c1O (centres undefined)	11.4% (inactive)

Compound	inhibition
CC(C)(C)NC(=O)NC(=O)COC(=O)Cn1c(C(F)(F)F)nc2ccccc21	3.3% (inactive)
O=C(Nc1cccc2ccccc12)c1onc2c1CCCC2	3% (inactive)
OCC(O)CN(c1ccccc1)c1ccccc1 (centres undefined)	0.3% (inactive)
CCOC(=O)c1cc(-c2ccccc2C)n(Cc2cc(C)no2)n1	-6.2% (inactive)
CCOc1ccc(NS(=O)(=O)c2cc(C)c(C)cc2C)cc1	-7.7% (inactive)
COc1ccc(OC)c(-c2csc(NC(=O)COC(=O)C3CC3)n2)c1	6.9% (inactive)
CN(/C(=N/S(=O)(=O)c1cccs1)c1ccccc1)c1ccc(O)cc1	-15.8% (inactive)
O=c1c(F)cn(C2CCCO2)c(=O)n1Cc1ccccc1Cl (centres undefined)	-1.3% (inactive)
NC(=O)NC(=O)CSc1nc2cc([N+](=O)[O-])ccc2n1-c1cccc(C(F)(F)F)c1	14.7% (inactive)
CC(=O)c1sc(N/N=C\c2ccc(C)cc2)nc1C	10.3% (inactive)
COc1ccc(OC)c(NC(=O)Cn2c(=O)oc3ccccc32)c1	-4.3% (inactive)
C[C@H]1CN([C@@H](C)CO)C(=O)Cc2cc(NC(=O)Cc3ccccc3)ccc2O[C@H]1CN(C)S(=O)(=O)c1cccs1	-5.4% (inactive)
CC(=O)Nc1ccc(C(=O)/C=C/c2ccc[nH]2)cc1	1.1% (inactive)
Fc1ccccc1/C=C1\CCCC2=C1Nc1ncnn1C2c1ccccc1F (centres undefined)	0% (inactive)
CCCCS(=O)c1snnc1C (centres undefined)	-4.4% (inactive)
O=[N+]([O-])/C(N=Nc1ccccc1)=N\Nc1ccccc1	-0.1% (inactive)
CSCCC1NC2(C(=O)Nc3ccc(Cl)cc32)[C@@H]2C(=O)N(C3CCCC3)C(=O)[C@H]12 (some centres undefined)	3.1% (inactive)
C=CCC(NC(=O)Cc1ccccc1)C(=O)NCCC (centres undefined)	-3.3% (inactive)
Cc1ccc2c(c1)NC(=O)[C@@]1(C)[C@@H](c3ccccc3)[C@H]3COc4ccc(Cl)cc4[C@@H]3N1C2=O	-2.6% (inactive)
CC1(C)S[C@@H]2[C@H](N=CN3CCCCCC3)C(=O)N2[C@H]1C(=O)O	-8.2% (inactive)

Compound	inhibition
CC(=O)c1c(C)n([O-])c2ccccc2[n+]1=O	0.9% (inactive)
CCC(=O)c1ccc(OCC(=O)OCC(=O)N2CCc3ccccc3C2)cc1	2.5% (inactive)
C=CCSc1nc(N)cc(=O)[nH]1	4.4% (inactive)
Cc1nnc(SCC(=O)Nc2ncc3c(n2)CC(C)(C)CC3=O)s1	8.5% (inactive)
CCC(C)(C(=O)NC1CCCCC1)N(C)C(=O)c1ccc2c(c1)OCO2 (centres undefined)	2.8% (inactive)
Cc1ccc(OCc2nnc(NC(=O)OCC(C)C)s2)cc1	0.4% (inactive)
Cc1cccc(NC(=O)c2cc(S(=O)(=O)N3CCC4(CC3)OCCO4)ccc2F)c1	2.1% (inactive)
CC(/C=C/C1(O)C(C)CC(=O)CC1(C)C)OC1OC(CO)C(O)C(O)C1O (centres undefined)	41.9% (active)
Cn1c2c(c(=O)n(C)c1=O)C1c3ccccc3OCC1C(C)(C)O2 (centres undefined)	8.7% (inactive)
Fc1ccc(Nc2nnns2)cc1	7.1% (inactive)
O=C(CCCN1C(=O)/C(=C/c2ccco2)SC1=S)Nc1ccccc1	47.8% (active)
Cc1ccc(N=C2NC(=O)/C(=C/C=C/c3ccco3)S2)cc1C	56% (active)
CCc1ccc(Nc2ncc3c(n2)CC(c2ccco2)CC3=O)cc1 (centres undefined)	41.4% (active)
CCN(CC)P(=O)(C(NC(=O)OC)C(F)(F)C(F)(F)C(F)(F)C(F)F)N(CC)CC (centres undefined)	1.2% (inactive)
NC(=O)C1CCCN(CC(=O)N2CCN(c3ccccc3)CC2)C1 (centres undefined)	15% (inactive)
CCNc1c(NS(=O)(=O)c2ccc(C3CCCCC3)cc2)c(=O)oc2ccccc12	6% (inactive)
C=CC1C(OC2OC(CO)C(O)C(O)C2O)OC=C(C(=O)OC)C1CC1CC(=O)CC(CC(=O)CCc2ccc(O)cc2)O1 (centres undefined)	6.5% (inactive)
Clc1cccc(Cl)c1OCCOCCNCc1ccccc1	-0.1% (inactive)
O=C(COc1cccc2ccccc12)Nc1cc(S(=O)(=O)N2CCOCC2)ccc1N1CCOCC1	4% (inactive)
